Test results from PubChem BioAssay (NCI).
Where “and” joins values, the source holds several entries; their conditions need not be identical. Equal values may be shown once. About 79,000 compounds went through this panel and 15% of them were active in at least one assay; those are over-represented in the sample as a whole. Some structures have more than one record in an assay (separate samples or runs), and their calls can disagree. Calls of active or inactive are those of the source. Cut-off read from the data, not from the text of the source: active = growth inhibition above about 70%; inactive = the rest.

Experiments:
[1] = NCI Yeast Anticancer Drug Screen. Data for the mec2-1 strain (AID 157); conditions: S. cerevisiae mec2-1 strain, stronger effect = higher value
In short: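 Growth inhibition is read against vehicle-treated controls after compound exposure of the mec2-1 yeast strain, which is defective in DNA damage repair or cell cycle control.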

[2] = NCI Yeast Anticancer Drug Screen. Data for the rad14 strain (AID 159);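 note: 0% = growth of vehicle-treated control cultures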; conditions: S. cerevisiae rad14 strain growth inhibition, stronger effect = higher value
In short: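 Here, inhibition of yeast growth was measured after compound exposure, using a strain with a genetic defect in DNA damage repair and vehicle-treated cultures as the reference.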

[3] = NCI Yeast Anticancer Drug Screen. Data for the sgs1 mgt1 strain (AID 161);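 note: 0% = growth of cultures given vehicle only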; conditions: S. cerevisiae sgs1 mgt1 strain, stronger effect = higher value
In short: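 This yeast growth screen uses a strain with defined DNA-repair lesions; compound-treated growth is compared with vehicle-treated growth.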

[4] = NCI Yeast Anticancer Drug Screen. Data for the CLN2oe strain (AID 163);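 note: 0% = growth of vehicle-only control cultures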; conditions: S. cerevisiae CLN2oe strain, stronger effect = higher value
In short: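 Compound-treated yeast; growth vs vehicle ctrl = % inhibition. Genetically altered strain (cell-cycle control).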

[5] = NCI Yeast Anticancer Drug Screen. Data for the cln2 rad14 strain (AID 165);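 note: 0% = growth equal to vehicle treated cultures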; conditions: S. cerevisiae cln2 rad14 strain, stronger effect = higher value
In short: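 Growth inhibition, relative to vehicle-treated controls, is the read-out. The test organism is a yeast strain with defined genetic alterations, cln2 rad14.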

[6] = NCI Yeast Anticancer Drug Screen. Data for the bub3 strain (AID 167); conditions: S. cerevisiae bub3 mutant strain, stronger effect = higher value
In short: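 Whole-cell yeast assay. The mutant strain was incubated with compounds, and growth inhibition was determined by comparison with vehicle-treated cells.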

[7] = NCI Yeast Anticancer Drug Screen. Data for the wt2 strain (AID 169);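 note: 0% = growth of vehicle-treated yeast cultures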; conditions: S. cerevisiae wt2 strain growth inhibition, stronger effect = higher value
In short: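 Compound exposure of yeast; growth compared with vehicle controls; inhibition reported.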

[8] = NCI Yeast Anticancer Drug Screen. Data for the sgs1 strain (AID 173);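 note: 0% = growth of vehicle-only control cultures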; conditions: S. cerevisiae sgs1 mutant, stronger effect = higher value
In short: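 Compounds applied to genetically altered yeast; growth compared with vehicle-treated cultures to give % inhibition.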

[9] = NCI Yeast Anticancer Drug Screen. Data for the mlh1 rad18 strain (AID 175); conditions: S. cerevisiae mlh1 rad18 strain growth inhibition, stronger effect = higher value
In short: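 Cells of a genetically altered yeast strain, deficient in DNA damage repair, were treated with compound. Their growth was then compared with that of vehicle-treated cultures to give inhibition.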

[10] = NCI Yeast Anticancer Drug Screen. Data for the rad18 strain (AID 177); conditions: S. cerevisiae rad18 mutant growth inhibition, stronger effect = higher value
In short: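 Compounds are applied to a repair-deficient yeast strain, and growth is compared with that of vehicle-treated cultures to give percent inhibition.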

[11] = NCI Yeast Anticancer Drug Screen. Data for the rad52 strain (AID 147);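 note: 0% = growth of vehicle-treated control cultures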; conditions: S. cerevisiae rad52 mutant growth inhibition, stronger effect = higher value
In short: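 DNA repair-defective yeast; compound exposure; growth scored against vehicle controls.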

[12] = NCI Yeast Anticancer Drug Screen. Data for the wt1 strain (AID 149);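 note: 0% = growth of vehicle-treated wt1 cultures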; conditions: S. cerevisiae wt1 strain (SPY 50644) growth inhibition, stronger effect = higher value
In short: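 Measured: growth of wt1 yeast under compound versus vehicle treatment, reported as inhibition.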

[13] = NCI Yeast Anticancer Drug Screen. Data for the rad50EPP+ strain (AID 151);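 note: 0% = growth of vehicle-treated control cultures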; conditions: S. cerevisiae rad50 mutant strain, stronger effect = higher value
In short: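 rad50EPP+ yeast treated with test compounds. Readout: growth vs vehicle control.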

[14] = NCI Yeast Anticancer Drug Screen. Data for the mgt1 strain (AID 153); conditions: S. cerevisiae mgt1 mutant growth inhibition, stronger effect = higher value
In short: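 Growth inhibition relative to vehicle controls was scored for the mgt1 yeast strain after compound exposure.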

[15] = NCI Yeast Anticancer Drug Screen. Data for the rad50 strain (AID 155);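 note: 0% = growth of vehicle-only cultures of the same strain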; conditions: S. cerevisiae rad50 strain growth inhibition, stronger effect = higher value
In short: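 Growth of the mutant yeast was measured after compound exposure and referenced to vehicle-treated cultures.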

[16] = NCI Yeast Anticancer Drug Screen. Data for the mlh1 strain (AID 171);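 note: 0% = growth of vehicle-treated control cultures of the same strain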; conditions: S. cerevisiae mlh1 strain growth inhibition, stronger effect = higher value
In short: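 Compounds are applied to a genetically altered yeast strain, and its growth is compared with that of vehicle-treated cultures to give percent inhibition.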

[17] = at 5.0 µM (retest, dose inferred, filed as 0.5)
[18] = at 50.0 µM (retest, dose inferred, filed as 5.0)

Measured: growth inhibition

CCOC(=O)CC1(C(=O)OCC)c2[nH]c3ccccc3c2CCN1Cc1ccccc1 (centres undefined)
active: [4]; at 100.0 µM 74% | [5]; at 50.0 µM 74%
inactive: [1]; [17] 13% | [1]; at 11.0 µM -5% | [1]; at 33.0 µM -2% | [1]; [18] 13% | [1]; at 50.0 µM 61.2% | [1]; at 100.0 µM 50% | [2]; at 1.2 µM 1% | [2]; at 3.7 µM 1% | [2]; at 11.0 µM 1% | [2]; at 33.0 µM 3% | [2]; at 100.0 µM 33% | [3]; [17] 43% | [3]; [18] 43% | [3]; at 50.0 µM 62% | [4]; at 1.2 µM -1% | [4]; at 3.7 µM 2% | [4]; at 11.0 µM 4% | [4]; at 33.0 µM 12% | [5]; [17] -4% | [5]; [18] -4% | [6]; at 1.2 µM -3% | [6]; at 3.7 µM -7% | [6]; [17] 6% | [6]; at 11.0 µM 8% | [6]; at 33.0 µM 26% | [6]; [18] 6% | [6]; at 50.0 µM 55.1% | [6]; at 100.0 µM 37% | [7]; at 1.2 µM -1% | [7]; at 3.7 µM 0% | [7]; at 11.0 µM 0% | [7]; at 33.0 µM 2% | [7]; at 100.0 µM 45% | [8]; at 1.2 µM -4% | [8]; at 3.7 µM -7% | [8]; at 11.0 µM -5% | [8]; at 33.0 µM 0% | [8]; at 100.0 µM 40% | [9]; [17] 31% | [9]; [18] 31% | [9]; at 50.0 µM 65.2% | [10]; at 1.2 µM -3% | [10]; at 3.7 µM -15% | [10]; at 11.0 µM 8% | [10]; at 33.0 µM 3% | [10]; at 100.0 µM 35%

C#CCN(Cc1ccc2nc(N)[nH]c(=O)c2c1)c1ccc(C(=O)NC(CCC(=O)O)C(=O)O)cc1 (centres undefined)
active: [11]; at 33.0 µM 73% | [11]; at 100.0 µM 88% | [15]; at 50.0 µM 77.5% and 72.5% | [15]; at 100.0 µM 89% | [1]; at 33.0 µM 89% | [1]; [18] 92% and 98% | [1]; at 50.0 µM 92% and 89.9% | [1]; at 100.0 µM 92% | [6]; [18] 71% and 96% | [8]; at 100.0 µM 75%
46% (inactive) and 78% (active): [9]; [18]
inactive: [11]; at 1.2 µM 19% | [11]; at 3.7 µM 29% | [11]; at 11.0 µM 28% | [12]; at 1.2 µM 2% | [12]; at 3.7 µM 9% | [12]; at 11.0 µM 15% | [12]; at 33.0 µM 17% | [12]; at 100.0 µM 43% | [13]; at 1.2 µM 27% | [13]; at 3.7 µM 37% | [13]; at 11.0 µM 44% | [13]; at 33.0 µM 29% | [13]; at 100.0 µM 41% | [14]; at 1.2 µM -29% | [14]; at 3.7 µM -23% | [14]; at 11.0 µM -27% | [14]; at 33.0 µM 17% | [14]; at 100.0 µM 34% | [15]; at 1.2 µM 26% | [15]; at 3.7 µM 29% | [15]; [17] 12% and 1% | [15]; at 11.0 µM 26% | [15]; at 33.0 µM 69% | [1]; at 1.2 µM -9% | [1]; at 3.7 µM -6% | [1]; [17] 4% and -6% | [1]; at 11.0 µM 17% | [2]; at 1.2 µM -2% | [2]; at 3.7 µM 18% | [2]; at 11.0 µM 2% | [2]; at 33.0 µM 44% | [2]; at 100.0 µM 69% | [3]; [17] 20% and 3% | [3]; at 50.0 µM 67.4% and 35.9% | [4]; at 1.2 µM 3% | [4]; at 3.7 µM 6% | [4]; at 11.0 µM -14% | [4]; at 33.0 µM 1% | [4]; at 100.0 µM 28% | [5]; [17] 0% and 14% | [5]; at 50.0 µM 30.1% and 16.3% | [6]; at 1.2 µM -6% | [6]; at 3.7 µM -8% | [6]; [17] 12% and -11% | [6]; at 11.0 µM -18% | [6]; at 33.0 µM 3% | [6]; at 50.0 µM 63.9% and 36.5% | [6]; at 100.0 µM 43% | [7]; at 1.2 µM -9% | [7]; at 3.7 µM -9% | [7]; at 11.0 µM 11% | [7]; at 33.0 µM 21% | [7]; at 100.0 µM 28% | [8]; at 1.2 µM 24% | [8]; at 3.7 µM 35% | [8]; at 11.0 µM 36% | [8]; at 33.0 µM 64% | [9]; [17] 5% and -8% | [9]; at 50.0 µM 35% and 20.6% | [10]; at 1.2 µM -2% | [10]; at 3.7 µM -23% | [10]; at 11.0 µM -26% | [10]; at 33.0 µM 33% | [10]; at 100.0 µM 65%
62% (inactive) and 82% (active): [3]; [18]
67% (inactive) and 82% (active): [15]; [18]
17% (inactive) and 78% (active): [5]; [18]

CN(C)[C@@H]1C(=O)C(C(N)=O)=C(O)[C@@]2(O)C(=O)C3=C(O)c4c(O)cccc4C[C@H]3C[C@@H]12
inactive: [11]; at 1.2 µM -5% | [11]; at 3.7 µM -10% | [11]; at 11.0 µM 17% | [12]; at 1.2 µM -1% | [12]; at 3.7 µM 2% | [12]; at 11.0 µM 30% | [13]; at 1.2 µM -9% | [13]; at 3.7 µM -8% | [13]; at 11.0 µM 14% | [13]; at 33.0 µM 10% | [13]; at 100.0 µM 9% | [14]; at 1.2 µM 0% | [14]; at 3.7 µM -5% | [14]; at 11.0 µM 21% | [15]; at 1.2 µM -19% | [15]; at 3.7 µM -25% | [15]; [17] 7% | [15]; at 11.0 µM 9% | [1]; at 1.2 µM -5% | [1]; at 3.7 µM -4% | [1]; at 11.0 µM 1% | [2]; at 1.2 µM 0% | [2]; at 3.7 µM -5% | [2]; at 11.0 µM 44% | [3]; [17] 23% | [4]; at 1.2 µM -7% | [4]; at 3.7 µM -15% | [4]; at 11.0 µM 27% | [5]; [17] 61% | [6]; at 1.2 µM -8% | [6]; at 3.7 µM -7% | [6]; at 11.0 µM 5% | [16]; at 1.2 µM -13% | [16]; at 3.7 µM -11% | [16]; at 11.0 µM 36% | [8]; at 1.2 µM -7% | [8]; at 3.7 µM -9% | [8]; at 11.0 µM 26% | [9]; [17] 38% | [10]; at 1.2 µM -7% | [10]; at 3.7 µM -8% | [10]; at 11.0 µM -2%
active: [11]; at 33.0 µM 97% | [11]; at 100.0 µM 98% | [12]; at 33.0 µM 95% | [12]; at 100.0 µM 99% | [14]; at 33.0 µM 97% | [14]; at 100.0 µM 99% | [15]; at 33.0 µM 95% | [15]; [18] 99% | [15]; at 50.0 µM 85.1% | [15]; at 100.0 µM 99% | [1]; [17] 87% | [1]; at 33.0 µM 97% | [1]; [18] 99% | [1]; at 50.0 µM 91% | [1]; at 100.0 µM 99% | [2]; at 33.0 µM 98% | [2]; at 100.0 µM 99% | [3]; [18] 99% | [3]; at 50.0 µM 91% | [4]; at 33.0 µM 98% | [4]; at 100.0 µM 99% | [5]; [18] 99% | [5]; at 50.0 µM 84.7% | [6]; [17] 97% | [6]; at 33.0 µM 97% | [6]; [18] 99% | [6]; at 50.0 µM 89% | [6]; at 100.0 µM 99% | [16]; at 33.0 µM 97% | [16]; at 100.0 µM 99% | [8]; at 33.0 µM 98% | [8]; at 100.0 µM 99% | [9]; [18] 99% | [9]; at 50.0 µM 89.8% | [10]; at 33.0 µM 95% | [10]; at 100.0 µM 99%
